We go through 80 compounds from the supplement of paper PMC9446081.

Molecules are shown by their SMILES. Among all 39,000 compounds or so, about 220 (0.56%) showed activity. This excerpt belongs to a sample that is enriched for actives.
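Also: Wild-type cells incubated without shaking, value is the mean of two biological replicates.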

This assay relates to Escherichia coli K-12 BW25113. In words: relative growth (OD600 normalised to plate interquartile mean) (fraction); higher = less growth inhibition, active = 0.2 or less. The settings on record: 50 µM; LB; incubation time: overnight (16-24 h).
On to `C[C@H]1CN([C@@H](C)CO)C(=O)Cc2cc(NS(=O)(=O)c3ccc(Cl)cc3)ccc2O[C@H]1CN(C)Cc1ccc(-c2ccccc2)cc1`, for which the relative growth was 0.992 (inactive).

Turning to `CC(C)CC#Cc1cnc2c(c1)C(=O)N([C@@H](C)CO)C[C@@H](C)[C@H](CN(C)C(=O)CCN1CCCCC1)O2`, the relative growth is 0.987 (inactive). As for `C[C@H]1CN([C@@H](C)CO)C(=O)c2cc(NC(=O)Cc3ccccc3)ccc2O[C@@H]1CN(C)S(=O)(=O)c1cccs1`, the figure is 0.993 (inactive); as for `C[C@@H]1CN([C@H](C)CO)C(=O)c2cc(NC(=O)NC3CCCCC3)ccc2O[C@@H](C)CCCCO[C@H]1CN(C)Cc1ccncc1`, 1.02 (inactive); as for `C[C@@H]1CN([C@H](C)CO)C(=O)c2cc(NS(=O)(=O)c3ccc(F)cc3)ccc2O[C@@H](C)CCCCO[C@@H]1CN(C)Cc1ccc(C(=O)O)cc1`, 1 (inactive).

Take `Cc1noc(C)c1S(=O)(=O)Nc1ccc2c(c1)C(=O)N([C@@H](C)CO)C[C@@H](C)[C@@H](CN(C)S(=O)(=O)c1cccs1)O2`: the relative growth was 1.01 (inactive). With `C[C@@H]1CN([C@@H](C)CO)C(=O)c2cc(-c3ccc(C(=O)N(C)C)cc3)cnc2O[C@H]1CN(C)C(=O)c1cccnc1`, the relative growth is 1.03 (inactive). As for `COC(=O)N/N=C/c1c[n+]([O-])c2ccccc2[n+]1[O-]`, the relative growth is 0.0462 (active).

Regarding `CC(=O)OCC1=C(C(=O)[O-])N2C(=O)C(NC(=O)Cc3cccs3)C2SC1.[Na+]` (stereo not given), the relative growth is 0.0435 (active).

As for `Cc1ccc(S(=O)(=O)Nc2ccc3c(c2)C(=O)N([C@@H](C)CO)C[C@H](C)[C@@H](CN(C)S(=O)(=O)c2cn(C)cn2)O3)cc1`, the relative growth is 0.932 (inactive).

With `CCC1OC(=O)C(C)C(OC2CC(C)(OC)C(O)C(C)O2)C(C)C(OC2OC(C)CC(N(C)C)C2O)C(C)(O)CC(C)C(=O)C(C)C(O)C1(C)O` (stereo not given), the relative growth is 0.408 (inactive). To `Nc1cc[nH]c(=O)n1` belongs 0.997 (inactive); to `CN(C)C(=O)C[C@H]1C=C[C@H](NC(=O)C2CCOCC2)[C@H](CO)O1`, 1.01 (inactive). In the case of `O=C(NC(CO)C(O)c1ccc([N+](=O)[O-])cc1)C(Cl)Cl` (stereo not given), the relative growth was 0.0428 (active). On to `CSC1=N[C@@]2(C)CCCC[C@@H]2c2c1ccc1ccccc21`, for which the relative growth is 1.01 (inactive). As for `O=C(CN1CCOCC1)NCC[C@H]1CC[C@@H](NC(=O)Nc2ccccc2)[C@@H](CO)O1`, the figure is 1.01 (inactive). To `Cc1n[nH]c(=S)n1N` belongs 0.968 (inactive).

Take `Oc1ccccc1/N=C/c1ccncc1`: the relative growth was 0.953 (inactive). Turning to `COCCCNC(=O)[C@@H]1c2ccccc2C(=O)N(Cc2cc(C(F)(F)F)cc(C(F)(F)F)c2)[C@H]1c1ccc(CO)cc1`, the relative growth was 0.859 (inactive). In the case of `COCCc1nc2c([nH]1)c(=O)n(C)c(=O)n2C`, the relative growth was 0.97 (inactive). Consider `COC1=C(OC)C(=O)C(CCCCCCCCCCO)=C(C)C1=O`, for which the relative growth is 1.05 (inactive). With `COc1ccc(NC(=O)Nc2ccc3c(c2)CC(=O)N([C@H](C)CO)C[C@@H](C)[C@@H](CN(C)S(=O)(=O)c2c(C)noc2C)O3)cc1`, the relative growth is 0.969 (inactive). Consider `C[C@H]1[C@H](NC(=O)/C(=N\OC(C)(C)C(=O)O)c2csc(N)n2)C(=O)N1S(=O)(=O)O`, for which the relative growth was 0.0312 (active). To `COc1cccc(S(=O)(=O)Nc2ccc3c(c2)[C@@H]2C[C@@H](CC(=O)N4CCCCC4)O[C@@H](CO)[C@@H]2O3)c1` belongs 0.993 (inactive); to `C[C@H](CO)N1C[C@H](C)[C@@H](CN(C)S(=O)(=O)c2ccc(F)cc2)Oc2ccc(NC(=O)c3ccncc3)cc2CC1=O`, 0.989 (inactive). As to `Nc1ccc(/C=C/c2ccccc2)cc1`, the relative growth was 0.999 (inactive).

Turning to `C[C@H](CO)N1C[C@H](C)[C@@H](CN(C)CC2CCCCC2)Oc2ccc(NC(=O)CCN3CCOCC3)cc2C1=O`, the relative growth was 0.981 (inactive). Regarding `COC1(NC(=O)C(C(=O)[O-])c2ccc(O)cc2)C(=O)N2C(C(=O)[O-])=C(CSc3nnnn3C)COC21.[Na+].[Na+]` (stereo not given), the relative growth was 0.0483 (active). With `Cc1noc(C)c1NC(=O)Nc1cccc2c1O[C@@H](CN(C)Cc1ccc(-c3ccccc3)cc1)[C@H](C)CN([C@@H](C)CO)C2=O`, the relative growth is 1.01 (inactive). On to `CC(C)NC(=O)N(C)C[C@@H]1Oc2ccc(NC(=O)CCC(F)(F)F)cc2CC(=O)N([C@H](C)CO)C[C@@H]1C`, for which the relative growth was 0.959 (inactive). For the compound `COc1ccc(NC(=O)N(C)C[C@@H]2Oc3ccc(NC(=O)Nc4ccc(C(F)(F)F)cc4)cc3C(=O)N([C@@H](C)CO)C[C@H]2C)cc1`, the relative growth is 1.03 (inactive). Regarding `Cc1ccc(S(=O)(=O)Nc2ccc3c(c2)C(=O)N([C@@H](C)CO)C[C@@H](C)[C@@H](CN(C)C(=O)Nc2cccc4ccccc24)OCCCC[C@@H](C)O3)cc1`, the relative growth was 0.998 (inactive). To `CO/N=C(\C(=O)N[C@@H]1C(=O)N2C(C(=O)O)=C(C)CS[C@H]12)c1csc(N)n1` belongs 0.0368 (active). `CO/N=C(\C(=O)N[C@@H]1C(=O)N2C(C(=O)O)=C(C[N+]3(C)CCCC3)CS[C@H]12)c1csc(N)n1`: the relative growth was 0.0339 (active). With `C[C@H]1CCCCO[C@H](CN(C)C(=O)Nc2ccccc2)[C@@H](C)CN([C@@H](C)CO)C(=O)c2cc(NS(=O)(=O)c3cccs3)ccc2O1`, the relative growth is 1.02 (inactive). For the compound `C[C@@H]1CCCCO[C@@H](CN(C)C(=O)NC2CCCCC2)[C@@H](C)CN([C@H](C)CO)C(=O)c2cc(NC(=O)C3CCCCC3)ccc2O1`, the relative growth was 1.02 (inactive).

With `Cc1cc(C)n(CCNC(=O)[C@H]2CCCN(c3cccc4c3C(=O)N(Cc3ccc5c(c3)OCO5)C4=O)C2)n1`, the relative growth was 0.993 (inactive).

Turning to `COc1cc(CN)cc(OC)c1OC`, the relative growth was 1 (inactive). As for `CC1COc2c(N3CCN(C)CC3)c(F)cc3c(=O)c(C(=O)O)cn1c23` (stereo not given), the relative growth was 0.0447 (active). To `Oc1c(Br)cc(Br)c2cccnc12` belongs 0.379 (inactive).

Regarding `C[C@H]1CN([C@@H](C)CO)C(=O)CCCn2nncc2CO[C@@H]1CN(C)Cc1cccc2c1OCCCO2`, the relative growth is 0.992 (inactive). As for `O=c1c(O[C@@H]2O[C@H](CO)[C@@H](O)[C@H](O)[C@@H]2O[C@H]2OC[C@](O)(CO)[C@H]2O)c(-c2ccc(O)c(O)c2)oc2cc(O)cc(O)c12`, the relative growth is 1.02 (inactive). Regarding `CO[C@@]1(NC(=O)CSC[C@@H](N)C(=O)O)C(=O)N2C(C(=O)O)=C(CSc3nnnn3C)CS[C@@H]21`, the relative growth is 1 (inactive). Consider `O=C(NN=Cc1ccc([N+](=O)[O-])o1)c1ccc(O)cc1`, for which the relative growth is 0.973 (inactive). Consider `NC(=O)c1cc[n+](CC2=C(C(=O)[O-])N3C(=O)C(NC(=O)Cc4cccs4)C3SC2)cc1` (stereo not given), for which the relative growth is 0.634 (inactive).

Regarding `C[C@H]1CCCCO[C@H](CN(C)S(C)(=O)=O)[C@@H](C)CN([C@@H](C)CO)C(=O)c2cc(NC(=O)c3ccncc3)ccc2O1`, the relative growth was 1.01 (inactive).

For `Cc1ccc(S(=O)(=O)N(C)C[C@@H]2Oc3c(NS(=O)(=O)c4ccc(F)cc4)cccc3C(=O)N([C@H](C)CO)C[C@@H]2C)cc1`, the relative growth is 1.01 (inactive).

For the compound `O=C(NO)c1ccc(C(=O)N/N=C/[C@H](O)[C@@H](O)[C@H](O[C@@H]2O[C@H](CO)[C@H](O)[C@H](O)[C@H]2O)[C@H](O)CO)cc1`, the relative growth was 0.996 (inactive). In the case of `Cc1ccc(S(=O)(=O)N(C)C[C@@H]2Oc3ccc(NS(=O)(=O)c4ccc(F)cc4)cc3C(=O)N([C@H](C)CO)C[C@@H]2C)cc1`, the relative growth is 1.08 (inactive). Consider `CN(C)c1cc(NC(=O)CNC(C)(C)C)c(O)c2c1CC1CC3C(N(C)C)C(O)=C(C(N)=O)C(=O)C3(O)C(O)=C1C2=O` (stereo not given), for which the relative growth was 1.06 (inactive). As to `C[C@@H]1CCCCO[C@H](CN(C)Cc2ccccc2)[C@@H](C)CN([C@H](C)CO)C(=O)c2cc(NC(=O)C3CCCCC3)ccc2O1`, the relative growth is 0.995 (inactive).

In the case of `COc1ccc([Si](C)(C)[C@@H]2[C@@H](CC(=O)N3CCC[C@H]3CO)O[C@]3(C(=O)N(Cc4cccc(N5CCCCC5=O)c4)c4ccccc43)[C@H]2C)cc1`, the relative growth was 1.02 (inactive). As to `CC(O)C1C(=O)N2C(C(=O)[O-])=C(SC3Cn4cnc[n+]4C3)C(C)C12` (stereo not given), the relative growth is 0.307 (inactive). Consider `CN1CCN(C(=O)C[C@@H]2CC[C@H]3[C@@H](COC[C@@H](O)CN3Cc3ccc4c(c3)OCO4)O2)CC1`, for which the relative growth is 0.988 (inactive). For `CCCCCCCCCCCCCCCC(=O)OCC(NC(=O)C(Cl)Cl)C(O)c1ccc([N+](=O)[O-])cc1` (stereo not given), the relative growth is 0.559 (inactive). To `COc1ccc(S(=O)(=O)Nc2cccc3c2O[C@@H](CN(C)S(=O)(=O)c2ccc(OC)cc2)[C@H](C)CN([C@@H](C)CO)C3=O)cc1` belongs 1.01 (inactive); to `O=C1NCCN1c1ncc([N+](=O)[O-])s1`, 0.0407 (active).

As for `C[C@@H]1CN([C@H](C)CO)C(=O)c2cc(NC(=O)Nc3ccc(C(F)(F)F)cc3)ccc2O[C@@H]1CN(C)Cc1ccc(-c2ccccc2)cc1`, the relative growth was 0.996 (inactive). In the case of `C[C@@H]1CN([C@H](C)CO)C(=O)c2cccc(NC(=O)C3CCOCC3)c2O[C@H]1CN(C)Cc1ccc(-c2ccccc2)cc1`, the relative growth is 1 (inactive).

For `C[C@@H]1CN([C@@H](C)CO)C(=O)Cc2cc(NC(=O)Cc3cn(C)c4ccccc34)ccc2O[C@H]1CN(C)Cc1ccc(C(=O)Nc2ccccc2N)cc1`, the relative growth was 0.988 (inactive).

In the case of `Cn1cc(-c2[nH]c3cc(NC(=O)[C@H](N)C4CCCCC4)cc4c3c2C=NNC4=O)cn1`, the relative growth was 0.161 (active). As for `COC(=O)C1=C[C@@H](O)[C@@H](O)[C@H](O[C@@H]2O[C@H](COC(=O)/C=C/c3ccccc3)[C@@H](O)[C@H](O)[C@H]2O)C1`, the figure is 0.984 (inactive); as for `C[C@@H]1CN([C@@H](C)CO)S(=O)(=O)c2ccc(C#CC3CC3)cc2O[C@@H]1CN(C)C(=O)C1CCCCC1`, 1.01 (inactive). As to `O=C(C[C@H]1C=C[C@H](NS(=O)(=O)c2ccccc2F)[C@@H](CO)O1)NCCCN1CCOCC1`, the relative growth is 0.993 (inactive). `Cc1cc(C2CCCCC2)n(O)c(=O)c1.NCCO`: the relative growth is 0.0534 (active). As for `Cc1ccc(S(=O)(=O)N[C@H]2CC[C@H](CCNC(=O)CN3CCOCC3)O[C@@H]2CO)cc1`, the figure is 1 (inactive); as for `C[C@H](CO)N1C[C@H](C)[C@H](CN(C)C(=O)Nc2ccc(C(F)(F)F)cc2)Oc2ccc(NC(=O)CCCCCC(=O)Nc3ccccc3N)cc2C1=O`, 0.925 (inactive); as for `CC(C)NC(=O)Nc1ccc2c(c1)C(=O)N([C@H](C)CO)C[C@@H](C)[C@H](CN(C)S(=O)(=O)c1ccc(Cl)cc1)O2`, 1.03 (inactive). With `Cc1ccc(S(=O)(=O)N(C)C[C@H]2Oc3c(NS(=O)(=O)c4cn(C)cn4)cccc3C(=O)N([C@@H](C)CO)C[C@@H]2C)cc1`, the relative growth was 0.959 (inactive). Regarding `CC1(C)S[C@H]2[C@@H](NC(=O)[C@@H](NC(=O)N3CCN(S(C)(=O)=O)C3=O)c3ccccc3)C(=O)N2[C@@H]1C(=O)O`, the relative growth was 0.237 (inactive). As to `COC(=O)N/N=C/c1ccc([N+](=O)[O-])o1`, the relative growth was 0.0393 (active). As for `C[C@H]1CN([C@@H](C)CO)C(=O)Cc2cc(NC(=O)Nc3ccc4c(c3)OCO4)ccc2O[C@H]1CN(C)S(=O)(=O)c1cn(C)cn1`, the figure is 0.835 (inactive). On to `CNC(=O)NCc1ccc2c(c1)OCO2`, for which the relative growth is 1 (inactive). To `C[C@H]1CN([C@@H](C)CO)C(=O)c2ccccc2-c2ccccc2CO[C@H]1CN(C)S(=O)(=O)c1ccc(C(F)(F)F)cc1` belongs 1.04 (inactive). In the case of `CCC1OC(=O)C(C)C(OC2CC(C)(OC)C(O)C(C)O2)C(C)C(OC2OC(C)CC(N(C)C)C2O)C(C)(O)CC(C)C2NC(COCCOC)OC(C2C)C1(C)O` (stereo not given), the relative growth was 0.433 (inactive). Consider `C[C@@H]1CN([C@@H](C)CO)C(=O)Cc2cc(NC(=O)C3CCCCC3)ccc2O[C@H]1CN(C)C(=O)Nc1cccc2ccccc12`, for which the relative growth is 1.01 (inactive). As for `C[C@H](CO)N1C[C@H](C)[C@@H](CN(C)CC2CC2)Oc2c(NS(=O)(=O)c3cn(C)cn3)cccc2C1=O`, the figure is 0.999 (inactive); as for `COc1ccccc1-c1cnc2c(c1)C(=O)N([C@@H](C)CO)C[C@@H](C)[C@H](CN(C)C(=O)c1cccnc1)O2`, 1.02 (inactive); as for `Cc1ccc(S(=O)(=O)N(C)C[C@@H]2OCCCC[C@@H](C)Oc3ccc(NC(=O)Nc4c(C)noc4C)cc3C(=O)N([C@H](C)CO)C[C@@H]2C)cc1`, 1 (inactive). Take `COc1ccc(S(=O)(=O)N(C)C[C@H]2OCCCC[C@H](C)Oc3ccc(NS(=O)(=O)c4cn(C)cn4)cc3C(=O)N([C@@H](C)CO)C[C@@H]2C)cc1`: the relative growth is 1 (inactive).
